SF-1 inh – inhibitors of human SF-1, primary screen, cell-based, CHO-K1, Gal4-SF-1 LBD, luciferase luminescence; Steroidogenic factor 1 (Homo sapiens), Q13285; CHO-K1 Gal4-SF-1 LBD luciferase reporter; inhibition, % at 10 µM; actives 0.55% (n = 65,000); AID 525, 2006;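 active = inhibition above the mean inhibition of all tested compounds plus 3 SD, cut at about 48% in these data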
Target sequence (Q13285 whole entry, looked up, the tested form may be a part): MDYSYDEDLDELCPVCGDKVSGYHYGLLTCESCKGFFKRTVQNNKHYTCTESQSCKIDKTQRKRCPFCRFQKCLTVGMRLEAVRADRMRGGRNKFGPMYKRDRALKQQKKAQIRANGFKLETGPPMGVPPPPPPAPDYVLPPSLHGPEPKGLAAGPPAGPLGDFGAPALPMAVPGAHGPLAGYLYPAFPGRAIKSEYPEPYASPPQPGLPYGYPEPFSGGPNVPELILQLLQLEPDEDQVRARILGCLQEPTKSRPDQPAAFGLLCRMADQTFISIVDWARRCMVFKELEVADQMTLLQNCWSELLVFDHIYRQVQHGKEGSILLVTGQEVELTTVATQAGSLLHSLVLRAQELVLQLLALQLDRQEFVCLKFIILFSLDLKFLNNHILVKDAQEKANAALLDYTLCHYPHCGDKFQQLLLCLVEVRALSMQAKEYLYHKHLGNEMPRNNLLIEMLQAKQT
A number is an active result; 0 = inactive. This excerpt belongs to a sample that is enriched for hits.

SMILES	SF-1 inh
Cc1ccc(-c2cnc(NC(=O)CCC(=O)N3CCCCC3)n2C)cc1	65
CCOc1cc(S(=O)(=O)NCCc2ccccc2C)c(OCC)cc1-n1cnnn1	0
O=C(NC1CCCC1)C(c1ccccc1F)N(C(=O)c1ccco1)C1CCCC1 (configuration not stated)	0
CN(C)C(=O)CSc1nnc(C23CC4CC(CC(C4)C2)C3)o1	0
CCc1cc(=O)n2[nH]c(C)c(-c3ccccc3OC)c2n1	0
CC(=O)N1CCN=C1SCc1ccc(F)cc1	0
Clc1ccc(-c2nc(-c3ccccn3)no2)cc1Cl	51.2
Clc1ccc(OCc2nc(-c3ccncc3)no2)c(Cl)c1	0
Cc1nc(NCCc2cnc[nH]2)c2oc3ccccc3c2n1	0
O=S(=O)(c1cccc(-c2cn3cc(Cl)ccc3n2)c1)N1CCOCC1	0
O=C(CSC1=NCCS1)Nc1ccnc2ccccc12	66.9
CCC(=O)N1CCc2cc(S(=O)(=O)N3CCc4ccccc4C3)ccc21	0
Cc1cnn(C(=S)NCCc2ccccc2)c1	0
Brc1ccc(-c2nc(-c3cccnc3)no2)o1	0
O=C1c2ccccc2C(O)N1c1ccc(Cl)cc1 (configuration not stated)	0
CCOC(=O)N1CCC(NC(=O)c2cnn3c(C(F)(F)F)cc(-c4cccc(OC)c4)nc23)CC1	0
OC1CCCCC1Sc1nc2ccccc2s1 (configuration not stated)	0
CC(=O)c1c(C)[nH]c(C(=O)Nc2ccc(C)cn2)c1C	51
Cc1cc(C(=O)OCC(=O)c2ccc(Br)s2)c(C)o1	0
Cc1[nH]c(=O)[nH]c(=O)c1NS(=O)(=O)c1ccc2c(c1)CCCC2	0
O=C(CCn1c(=O)oc2ccccc21)NCc1ccc2c(c1)OCO2	0
Cc1cc(NC(=O)CCC(=O)N(c2cccnc2)C(C(=O)NC2CCCC2)c2ccccc2)no1 (configuration not stated)	0
CCOC(=O)Cc1csc(NC(=O)COc2ccc(OC)cc2)n1	0
CN(C)c1ccc(-c2nc3ccccc3n2C)cc1	59
CCOC(=O)N1CCC(C(=O)Nc2ccc(OCC)cc2)CC1	0
SMILES	SF-1 inh
CCOC(=O)CSC(CC)C(=O)Nc1nnc(CC)s1 (configuration not stated)	0
O=C(Nc1cccc(-c2nnc(-c3ccccc3)o2)c1)C1CCCCC1	0
O=C(NCCC1=CCCCC1)C1CCN(C(=O)Nc2ccccc2)CC1	0
COC(=O)c1nnn(CC(=O)Nc2cc(Cl)ccc2C)c1C(=O)OC	0
Cc1cnc(NC(=O)CN2CCN(c3ccccn3)CC2)s1	61.3
Clc1ccc2oc(-c3ccccn3)nc2c1	0
COc1ccc(N2CC(C(=O)Nc3ccc(N4CCOCC4)cc3)CC2=O)cc1 (configuration not stated)	0
CCCc1ccc(-c2ccc(F)c(N)c2)nc1	60
Cc1ccc(NC(=O)CSC2=C(C#N)C(c3ccc4c(c3)OCO4)C3=C(CCCC3=O)N2)c(C)c1 (configuration not stated)	0
COC(=O)COc1ccc(S(=O)(=O)N2CCN(c3ccccc3F)CC2)cc1	0
O=C(Nc1ccccc1)C1CC(=O)N(C2CCCCC2)C1 (configuration not stated)	0
CC1(C)Cc2c(sc(NC(=O)c3ccc(Br)o3)c2C#N)CO1	0
Cc1nc(NCc2ccco2)c2oc3ccccc3c2n1	0
Cc1ccc(N2C(=O)c3ccccc3C2O)nc1 (configuration not stated)	56
CCn1c(=O)c(C(=O)NCCN2CCCCC2)c(O)c2ccccc21	0
Cc1ccc(NC(=O)c2noc3c2CCCCC3)cc1C	0
O=C(CN1CCN(c2ccccn2)CC1)Nc1cccc(C(F)(F)F)c1	0
CC(=O)Nc1ccc2nc(-c3cccnc3)[nH]c2c1	0
O=C(O)c1ccc(C2SCC(=O)N2Cc2ccccc2)cc1 (configuration not stated)	0
CCc1ccc(C(=O)NC2CCCCC2)s1	0
CC(NC(=O)Nc1nnc(C(F)(F)F)s1)(C(F)(F)F)C(F)(F)F	93.9
CCOC(=O)CSc1nc2cc(C)ccc2cc1C#N	0
O=C(Nc1cnc2sccn2c1=O)c1ccccc1Cl	0
CC(=O)c1c(C)[nH]c(C)c1C(C)=O	0
Cc1ccc(N(CC(O)CN(C)C)S(=O)(=O)c2ccccc2)cc1 (configuration not stated)	0
SMILES	SF-1 inh
O=C(CSc1nc2ccccc2[nH]1)NCc1ccco1	0
C=CCSc1nnc(-c2ccncc2)n1-c1ccc(OCC)cc1	0
COc1ccc(CCNc2ncnc3c2oc2ccccc23)cc1OC	72.5
CCc1ccc(-c2nnn(CCC(=O)OC)n2)cc1	52
c1ccc(CCc2nc(-c3ccccn3)no2)cc1	0
CCOc1ccccc1C(=O)N1CCN(c2cccc(Cl)c2)CC1	55.2
Cc1ccc(S(=O)(=O)N2CCN(Cc3ccccc3C(F)(F)F)CC2)cc1	0
COc1ccc(-c2ccc(-c3nnn(CC(C)=O)n3)cc2)cc1	0
Cc1ccc2oc3c(c(=O)c2c1)C(c1cccc(O)c1)N(c1ccccn1)C3=O (configuration not stated)	0
O=C(c1ccccc1F)N1CCN(S(=O)(=O)c2ccc(S(=O)(=O)N3CCCCC3)cc2)CC1	0
COc1ccccc1NC(=O)N1CCN(c2ccccn2)CC1	0
Clc1cc(Cl)c2nc(N3CCCC3)sc2c1	0
CCN1CCN(c2ncc(C(=O)N3CCCc4ccccc43)c3ccccc23)CC1	0
O=C(NCC1CCCO1)c1cc(-c2ccncc2)nc2ccc(S(=O)(=O)N3CCOCC3)cc12 (configuration not stated)	0
COc1cccc(N2CCN(c3ncnc4c3[nH]c3ccc(F)cc34)CC2C)c1 (configuration not stated)	96.1
Nc1nonc1-c1noc(COc2ccccc2Cl)n1	0
Clc1cccc(-c2nc(-c3ccccn3)no2)c1	70.9
CC(=O)c1ccc(NC(=O)C2CCCN2S(=O)(=O)c2ccc(C)cc2)cc1 (configuration not stated)	0
CCCC(=O)Nc1ccc2oc(-c3ccc(OC)c(Br)c3)nc2c1	0
CC(C)(C)c1ccc(OCc2nc(-c3ccccn3)no2)c(Br)c1	0
Cc1cc(C)n(-c2ccc3cccc(NS(C)(=O)=O)c3n2)n1	79
COc1cccc(-n2nc(C(=O)O)c3ccccc3c2=O)c1	0
CCOc1ccc(NC(=O)CSc2nnnn2CC(=O)O)cc1	0
CC1CC1C(=O)OCC(=O)NCc1ccccc1Cl (configuration not stated)	0
Cc1nc2c(sc3nc4c(cc32)COC(C)(C)C4)c(=O)n1CC(=O)NCc1ccco1	0
SMILES	SF-1 inh
CCC(C)NC(=O)CCNS(=O)(=O)c1ccc(Br)cc1 (configuration not stated)	0
C(=C\CSc1ncn[nH]1)/CSc1ncn[nH]1	0
CCCn1c(CN2CCCCC2C)nc2c1c(=O)n(C)c(=O)n2C (configuration not stated)	0
O=S1(=O)C=C(Sc2nnc(-c3ccccc3)o2)c2ccccc21	65.6
CCOC(=O)c1cnc2c(-c3ccccc3)cnn2c1N	0
CCOC(=O)c1sc(NC(=O)c2ccc(CC)s2)nc1C	0
CCSc1nnc(NC(=O)c2cc(C)oc2C)s1	0
CCC(CC)C(=O)NCCc1ccc(S(N)(=O)=O)cc1	0
Nc1nc(-c2ccc3c(c2)OCCO3)cs1	0
